Screens (PubChem)
The list is not random: actives were taken first. Their share in the collection is about 1.9%.
MCL1-BIM inh: inhibitors of human MCL1 binding to BIM-BH3 peptide. Q07820. GST-MCL1 / FITC-Bim-BH3 fluorescence polarization. inhibition, % at 10.9 µM. 320,000 compounds, 0.68% hits. AID 2057;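 active = inhibition above the mean inhibition of all tested compounds plus 3 SD, set per campaign, cut at about 40% in these data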;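 also: 0% = DMSO wells and 100% = unlabeled Bim-BH3 peptide control; higher means more loss of mP so more displacement of Bim peptide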
BCLXL inh: inhibitors of human Bcl-xL | Q07817 | GST-Bcl-xL / FITC-Bim BH3 peptide fluorescence polarization | inhibition, % at 10.9 µM | 320,000 compounds, 0.7% hits;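 active = inhibition above the mean of all tested compounds plus 3 SD, cutoff set per campaign, cut at about 30% in these data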;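 also: 0% = DMSO wells and 100% = unlabeled Bim-BH3 peptide competitor; inhibitors lower millipolarization by displacing the labeled peptide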
MEX-5 binding: C. elegans MEX-5 TCR-2 RNA binding activity; activity score (negative = inhibition of binding), % at 10 µM; MEX-5/FITC-TCR2 RNA binding, fluorescence polarization; active compounds read low; 300,000 compounds, 0.38% hits; Q9XUB2;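 active = inhibition past about -25% in most replicates, and total fluorescence under double the plate's negative control median, limit read from the data; inconclusive = replicates evenly split on the limit, or fluorescence at least double controls; inactive = too little inhibition in most replicates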;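 also: 0% = DMSO and -100% = 5 µM competing unlabeled TCR2 RNA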
GLD-1 RNA inh: GLD-1-TGE RNA interaction inhibition (C. elegans); Q17339; purified GLD-1 + fluorescein TGE RNA, fluorescence polarization; inhibition, % at 5.96 µM; 320,000 compounds, 0.44% hits; AID 2280;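 active = percent inhibition above a per-plate cutoff, the plate mean of test compounds plus 3 SD, cut at about 30% in these data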;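 also: 0% = DMSO wells with GLD-1 and probe and 100% = wells lacking GLD-1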
Target sequence (Q17339 whole entry, looked up): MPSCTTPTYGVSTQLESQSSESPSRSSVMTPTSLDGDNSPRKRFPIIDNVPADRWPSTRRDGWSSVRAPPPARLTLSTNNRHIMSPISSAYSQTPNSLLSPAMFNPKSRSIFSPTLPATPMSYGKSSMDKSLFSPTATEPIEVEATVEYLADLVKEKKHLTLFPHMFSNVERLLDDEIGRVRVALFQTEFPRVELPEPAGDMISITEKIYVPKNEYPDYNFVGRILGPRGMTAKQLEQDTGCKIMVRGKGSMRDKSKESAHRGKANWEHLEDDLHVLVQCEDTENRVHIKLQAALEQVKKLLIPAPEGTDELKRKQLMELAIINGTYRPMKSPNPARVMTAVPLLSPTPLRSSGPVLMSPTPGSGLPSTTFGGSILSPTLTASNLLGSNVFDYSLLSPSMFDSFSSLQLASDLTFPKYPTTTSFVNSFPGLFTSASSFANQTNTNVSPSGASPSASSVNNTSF
LANA-H2B inh: blocks KSHV LANA binding to histone H2A/H2B; Q9QR71; cell-free LANA-H2A/H2B peptide, fluorescence polarization; inhibition, % (test concentration not listed); 320,000 compounds, 0.6% hits; AID 2629; in the data active = inhibition mostly above about 10%, no sharp cut-off; inactive = mostly below about 6.7%
Yeast superoxide: caloric restriction mimetics inhibiting age-related superoxide in yeast. S. cerevisiae aged cells, superoxide DHE fluorescence; active compounds read low. superoxide response (% of plate mean), % at 10 µM. 330,000 compounds, 0.18% hits. AID 2690;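 active = superoxide response under a set limit, about three screen SD below normal, cut at about 65% in these data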;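 also: yeast aged for seven days with compound at 30 °C before DHE staining; 100% = average MFI of all compound-treated wells on the plate with controls excluded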
* = called active by the depositor; i = inactive; ? = inconclusive; . = no result shown; + = active, no number.

SMILES | MCL1-BIM inh | BCLXL inh | MEX-5 binding | GLD-1 RNA inh | LANA-H2B inh | Yeast superoxide
CC(C)=CCC/C(C)=C/CC/C(C)=N/O | 7 | 0 | -3 | 7 | 12* | 92
COc1cccc(-n2ccnc2SCC(=O)Nc2nccs2)c1 | -5 | 4 | -1 | 104* | 6 | 97
O=C(C1CCN(S(=O)(=O)c2cccc3cccnc23)CC1)N1CCN(c2ccccc2)CC1 | 8 | 5 | . | 0 | 1 | 102
CCN1CCN(c2nc(N)c([N+](=O)[O-])c(Nc3ccc(C)cc3)n2)CC1 | -2 | 2 | 1 | 4 | 19* | 88
CCN(CC)Cc1cc(NC2=NS(=O)(=O)c3ccccc32)ccc1OC(=O)C(C)C | 10 | 8 | -1 | 4 | 0 | 94
CC1CCC2(CC1)NC(=S)N(c1ccccc1)N2 (stereo unspecified) | -5 | 4 | 0 | 9 | 17* | 86
CCOc1ccc(OCCNC2CCCC2)cc1 | 5 | -3 | 0 | 8 | 5 | 105
CC(C)NCC(=O)Nc1c2c(nc3ccccc13)CCC2 | -3 | 1 | -1 | -3 | 1 | 87
COc1ccc(CNC(=O)C[C@H]2C[C@H](C(=O)N3CCOCC3)[C@@]3(CCC4CCCC4)c4[nH]c5cc(CCC(=O)N(C)C)ccc5c4CCN3C2=O)cc1OC | . | . | . | . | . | 109
Cc1ccc(S(=O)(=O)c2cc3c(=O)n4ccccc4nc3n(CCc3ccccc3)c2=N)cc1 | -4 | 0 | -32* | 4 | 1 | 76
COc1ccc(OC)c(CN2CCN(C(=O)c3cccc(S(=O)(=O)Nc4ccc(C)cc4)c3)CC2)c1 | -7 | -4 | 4 | -6 | -6 | 89
CCc1sc(C(=O)Nc2cccnc2)cc1Br | 1 | 4 | -2 | 0 | 0 | 102
CCOC(=O)/C(C#N)=C1/C=CN(Cc2ccccc2)C=N1 | 5 | 4 | -5 | 2 | -2 | 126
CN(C)S(=O)(=O)c1cccc(NC(=S)N/N=C/c2ccc(O)c(O)c2O)c1 | . | . | -48* | . | . | .
O=C(CCl)N1CCN(S(=O)(=O)c2ccc3c(c2)CCC3)CC1 | -3 | -3 | . | -3 | 1 | 110
CCN1/C(=C2\SC(=S)N(Cc3ccccc3)C2=O)Sc2ccccc21 | 4 | 3 | -26* | -2 | 6 | 104
COC(=O)c1ccc(N2CCN(C)CC2)c(NC(=O)c2cccs2)c1 | 10 | 5 | -1 | -1 | 0 | 96
Cc1ccc(S(=O)(=O)NNC(=O)CCCCC(=O)NNS(=O)(=O)c2ccc(C)cc2)cc1 | 1 | 0 | 2 | 6 | 7.7* | 102
CCN1CCN(c2nc3ccccn3c(=O)c2C=O)CC1 | 30 | 31* | -8 | 11 | 3 | 103
COc1ccc(C(=O)c2c(N)sc3c2CCN(C)C3)cc1 | 32 | 33* | -20 | -2 | 3 | 107
NC(=O)c1ccc(N=Cc2ccc([N+](=O)[O-])s2)cc1 | 3 | 2 | . | 5 | 17* | 84
COc1ccc(N(C)S(=O)(=O)c2cccc(C(=O)OCC(=O)N(C)c3ccccc3)c2)cc1 | . | . | . | 6 | 2 | 80
Cc1c(C(=O)NCc2ccoc2)oc2ccc3c(c12)C(=O)CC(C)(C)O3 | 7 | 1 | 1 | 4 | 29* | 81
Cc1ccc(C2C(C#N)=C(N)Oc3c2oc(CO)cc3=O)o1 (stereo unspecified) | 26 | 28 | -5 | 30 | 0 | 84
O=C(NC(CO)(CO)CO)[C@@H]1CCCN1S(=O)(=O)c1cccc2cccnc12 | -8 | 0 | . | 9 | 1 | 86
SMILES | MCL1-BIM inh | BCLXL inh | MEX-5 binding | GLD-1 RNA inh | LANA-H2B inh | Yeast superoxide
Cc1ccc(S(=O)(=O)C2(C(=O)Nc3ccc(Br)cc3)CC2)cc1 | 10 | 2 | 2 | -5 | 0 | 93
Cc1nc2ccccc2c2c1C(=O)NC2=O | 7 | 6 | -1 | -4 | 27* | 142
Cc1cccc(C)c1NC(=O)NN=C1CCCCC1 | -2 | 2 | -29* | -6 | -2 | 110
Cc1ccn2c(=O)nc(SCc3cccc(C(F)(F)F)c3)nc2c1 | 1 | 1 | 0 | 6 | -3 | 107
COc1cc(CCC(=O)OCC(=O)NCCc2ccc(S(N)(=O)=O)cc2)cc(OC)c1OC | . | . | . | 3 | 3 | 110
CCc1c(C)nc(SCC(=O)c2cccs2)c(C#N)c1C | -7 | -1 | -34* | -24 | 0 | 97
Cc1ccc(C(O)P(=O)(OCc2ccccc2)c2ccc(N(C)C)cc2)cc1 (stereo unspecified) | -7 | -8 | 2 | 7 | 11* | 105
COc1ccc(Cl)cc1C(=O)NNC(=O)c1cccc([N+](=O)[O-])c1 | 8 | 9 | 1 | 6 | 156* | 97
CCCn1c(N)c(NCCN2CCOCC2)c(=O)[nH]c1=O | 25 | 33* | -31* | 28 | 3 | 106
CCC1c2ccc(C)n2CCN1C(=O)Nc1ccccc1OC (stereo unspecified) | 50* | 50* | -6 | 50* | -4 | 107
OCCCc1nc2n(n1)C(c1cccs1)C=C(c1ccccc1)N2 (stereo unspecified) | + | 177* | ? | 154* | 68* | 101
CCn1ccnc1CNC(=O)c1ccc(OC2CCN(C(=O)COC)CC2)cc1 | 0 | 3 | 1 | 4 | . | 89
O=C(Nc1cccc(S(=O)(=O)N2CCCCC2)c1)c1ccc(N2CCCC2=O)cc1 | -1 | 5 | . | 5 | -2 | 103
CCN(CC)c1ccc2cc(S(=O)(=O)c3ccc(C)cc3)c(=O)oc2c1 | -24 | -8 | -77* | -39 | 4 | 103
CN=C(NC(=O)Nc1c(C)cccc1C)NC(=O)Nc1c(C)cccc1C | -3 | 4 | 0 | -5 | -1 | 98
O=C(C1=NN(c2ccccc2)C2C(=O)N(c3cccc(Cl)c3)C(=O)C12)c1ccccc1 (stereo unspecified) | 14 | 32* | . | 5 | 17 | 85
CC(Sc1nnc(C2CC2)n1C1CC1)C(=O)N(C)C1(C#N)CCCCC1 (stereo unspecified) | -2 | -1 | . | 0 | -3 | 133
O=C(Nc1ccc(S(=O)(=O)N2CCOCC2)cc1)c1cccc(Br)c1 | -4 | -2 | 1 | 0 | 4 | 105
Cn1c(SCC(=O)Nc2ccc(C(N)=O)cc2)nnc1-c1cccs1 | -2 | -3 | 1 | -4 | 16* | 87
COc1ccc(C)cc1S(=O)(=O)N1CCN(C/C=C/c2ccccc2)CC1 | 0 | 3 | . | 5 | 0 | 103
Cc1cc(C(=O)NC(CC(C)C)C(=O)O)cc(C)c1[N+](=O)[O-] (stereo unspecified) | -6 | 2 | 3 | -2 | 25* | 104
